This note sets out measurements from PubChem BioAssay (Tox21).

Molecules are shown by their SMILES. Where “and” joins values, the source holds several entries; their conditions need not be identical. Equal values may be shown once. Inconclusive results are not listed. A structure can be active in one record and inactive in another. A number with no mark means an inactive call. Calls of active or inactive are those of the source. Calls follow the shape of the dose curve; as a rule, active = well fitted curve in the direction sought with a large enough effect in the repeat runs; inconclusive = weak or mixed curves; inactive = no such curve, though single readings can be large; an effect the other way counts as inactive or inconclusive.

The nature of assay [1]: qHTS RealTime-Glo MT Cell Viability Assay in HepG2 cells - 40 hour (AID 1224870). Also: nearly all actives have a fitted effect of over 50% in size. In outline:
(§1)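 HepG2 cells (600/well) mixed with RealTime-Glo MT reagent, settled 5 h at 37 C/5% CO2 before compound addition. Nonlytic NanoLuc luminescence from viable-cell prosubstrate reduction read repeatedly during 40 h treatment at 37 C.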
(Quantitative high-throughput screening tests each substance at several concentrations.)

Assay [2] can be described thus: A CellTox Green Cytotoxicity Assay to monitor cytotoxicity in HEK293 cells - 40 hour (AID 1224871). Also: nearly all actives have a fitted effect of over 45% in size. Also: potency is read from the fitted curve at half-maximal effect. In outline: (§2)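 Tox21 screen in HEK293: membrane-impermeant cyanine dye fluoresces on binding dead-cell DNA; compound pinned 5 h post-seeding, plates held at 37 C, signal read repeatedly through 40 h.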
Assay [3] is described as follows: qHTS RealTime-Glo MT Cell Viability Assay in HEK293 cells - 16 hour (AID 1224872). Also: top concentration of the series differs between compounds; nearly all actives have a fitted effect of over 50% in size. In outline: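 Nonlytic real-time viability readout: viable cells convert prosubstrate to NanoLuc substrate, giving luminescence proportional to live cell number. HEK293, 600 cells/well, compound added after 5 h, continuous culture at 37 C.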
Assay [4] is described as follows: qHTS RealTime-Glo MT Cell Viability Assay in HepG2 cells - 8 hour (AID 1224873). Also: nearly all actives have a fitted effect of over 55% in size. In outline: as §1
The nature of assay [5]: qHTS RealTime-Glo MT Cell Viability Assay in HEK293 cells - 40 hour (AID 1224874). Also: nearly all actives have a fitted effect of over 50% in size. Also: potency is read from the fitted curve at half-maximal effect. The settings on record: RealTime-Glo luminescence; max response: hits give low values. In outline:
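HEK293 + NanoLuc + prosubstrate, 600 cells/well; 5 h, 37 C/5% CO2; compound 23 nL in DMSO by pintool; 37 C; luminescence read at 0, 8, 16, 24, 32 and 40 h time points.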

Assay [6] can be described thus: A CellTox Green Cytotoxicity Assay to monitor cytotoxicity in HEK293 cells - 24 hour (AID 1224875). Also: series mostly up to about 77 µM; nearly all actives have a fitted effect of over 45% in size. In outline: as §2
Assay [7] is described as follows: A CellTox Green Cytotoxicity Assay to monitor cytotoxicity in HepG2 cells - 16 hour (AID 1224876). Also: nearly all actives have a fitted effect of over 45% in size. In a few lines:
(§3)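 Measurements at 0, 8, 16, 24, 32 and 40 h of treatment captured CellTox Green fluorescence in HepG2 cells that had been co-plated with reagent and preincubated 5 h at 37 C/5% CO2.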

A short description of assay [8]: qHTS RealTime-Glo MT Cell Viability Assay in HepG2 cells - 32 hour (AID 1224877). Also: nearly all actives have a fitted effect of over 55% in size. In a few lines:
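Luminescence read-out: viable HepG2 cells reduce a prosubstrate to a NanoLuc substrate, giving a signal proportional to live cell number. Reads taken at 0, 8, 16, 24, 32 and 40 h of compound exposure at 37 C.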

Assay [9] can be described thus: A CellTox Green Cytotoxicity Assay to monitor cytotoxicity in HepG2 cells - 24 hour (AID 1224878). Also: nearly all actives have a fitted effect of over 45% in size. In a few lines: as §3
Assay [10] is described as follows: A CellTox Green Cytotoxicity Assay to monitor cytotoxicity in HepG2 cells - 40 hour (AID 1224879). Also: nearly all actives have a fitted effect of over 40% in size. In outline: as §3
% is scaled to controls: 0 for no effect and ±100 for the full control effect.

On to `c1ccc(Oc2ccccc2)cc1`, for which the call in [1], in assay [7] and in [8] was inactive. Besides, the Potency in assay [2] is 50.5 µM (active). Also, the Potency entry in assay [3], in assay [4], in assay [6], in assay [9] and in [10] was “inactive” each time. For the same compound, the max response in assay [5] is -2.3% and -6.04%.

Take `CNC(=S)N(C)C`: the result in assay [1], in assay [7] and in assay [8] was inactive. In addition, the Potency result in assay [2], in assay [3], in [4], in [6], in assay [9] and in assay [10] was “inactive” in each case. Also, in assay [5], the Potency is 11.6 µM (active). For the same compound, the max response in [5] is 3.02%.

As for `CCCCOC(=O)c1ccc(N)cc1`, the compound was called inactive in assay [1], in [7] and in [8]. Also, the Potency entry in assay [2], in assay [3], in assay [4], in [6], in [9] and in [10] was “inactive” each time. Also, in assay [5], the max response is 0.814%.

Take `CCCCCC(=O)O`: the outcome in assay [1], in assay [7] and in assay [8] was inactive. In addition, the Potency entry in assay [2], in assay [3], in [4], in [6], in assay [9] and in [10] was “inactive” in each case. Also, the max response in [5] was 18.5% and 15.2%.

In the case of `CCNc1cccc(C)c1`, the compound was called inactive in assay [1], in assay [7] and in assay [8]. For the same compound, the Potency entry in [2], in assay [3], in assay [4], in [6], in assay [9] and in assay [10] was “inactive” in each case. Further, the max response in assay [5] was -1.66% and 8.48%.

In the case of `CC(C)c1cccc(C(C)C)c1`, the compound was called inactive in assay [1], in assay [7] and in assay [8]. For the same compound, the Potency entry in assay [2], in assay [3], in assay [4], in [6], in assay [9] and in assay [10] was “inactive” in each case. In assay [5], the max response was 2.88% and 7.17%.

Consider `CSc1ccc(Cl)cc1`, for which the compound was classed as inactive in [1], in assay [7] and in assay [8]. Moreover, the Potency result in assay [2], in assay [3], in [4], in assay [6], in [9] and in assay [10] was “inactive” each time. The max response in [5] is -0.983% and -3.28%.

For `O=C(O)c1cc2ccccc2cc1O`, the outcome in [1], in assay [7] and in assay [8] was inactive. The Potency result in assay [2], in [3], in [4], in assay [6], in [9] and in assay [10] was “inactive” each time. Moreover, in [5], the max response was -2.62% and 6.1%.

As for `C=CCCCCCCCCC(=O)O`, the compound was classed as inactive in [1], in assay [7] and in assay [8]. Moreover, the Potency result in assay [2], in assay [3], in assay [4], in assay [6], in assay [9] and in assay [10] was “inactive” in each case. Also, the max response in assay [5] was 12.5% and 0.601%.

In the case of `CCCCCCCCCCCCCCCC(=O)OC(C)C`, the compound was classed as inactive in [1], in assay [7] and in [8]. Besides, the Potency result in [2], in assay [3], in [4], in assay [6], in [9] and in assay [10] was “inactive” in each case. The max response in [5] was 4.79% and -1.72%.

Regarding `CCO[Si](CCC#N)(OCC)OCC`, the outcome in [1], in assay [7] and in assay [8] was inactive. In addition, the Potency entry in [2], in assay [3], in [4], in [6], in assay [9] and in assay [10] was “inactive” each time. In [5], the max response is 7.39% and 2.23%.

For `COC(=O)CCCC(=O)OC`, the compound was called inactive in assay [1], in [7] and in [8]. The Potency result in [2], in assay [3], in assay [4], in [6], in assay [9] and in assay [10] was “inactive” throughout. Also, the max response in [5] was 4.51% and 15.2%.

Turning to `CCc1ccccc1CC`, the result in [1], in [7] and in [8] was inactive. The Potency entry in [2], in assay [4], in assay [6], in assay [9] and in assay [10] was “inactive” in each case. For the same compound, the activity change, negative = cytotoxicity in assay [3] was 1.28% [at 15.8 µM]. For the same compound, in assay [5], the max response was 10.8% and 1.1%.

Consider `O=S(=O)(O)c1ccccc1`, for which the result in assay [1], in [7] and in assay [8] was inactive. The Potency entry in assay [2], in assay [3], in [4], in assay [6], in assay [9] and in assay [10] was “inactive” each time. Moreover, in assay [5], the max response was 0.0472% and -6.62%.

`C=Cc1ccc(C)cc1`: the compound was classed as inactive in assay [1], in [7] and in assay [8]. For the same compound, the Potency entry in [2], in [3], in assay [4], in assay [6], in assay [9] and in assay [10] was “inactive” throughout. In [5], the max response is -4.48% and 7.7%.

`C=CCc1ccc(OC)c(OC)c1`: the result in assay [1], in assay [7] and in [8] was inactive. Moreover, the Potency result in assay [2], in assay [3], in assay [4], in [6], in assay [9] and in assay [10] was “inactive” in each case. Further, in assay [5], the max response is 0.535% and 0.477%.

`CCO[Si](CCCN)(OCC)OCC`: the Potency entry in [2], in assay [3], in [4], in assay [6], in assay [9] and in assay [10] was “inactive” in each case. In addition, in [5], the max response is -7.12% and 0.455%. The compound was called inactive in assay [7] and in [8].

`COc1ccc(CCC(C)=O)cc1`: the result in [1], in [7] and in [8] was inactive. Besides, the Potency entry in assay [2], in assay [3], in [4], in [6], in assay [9] and in assay [10] was “inactive” throughout. The max response in [5] was 7.39% and 0.508%.

In the case of `CC(C)(C#N)c1cc(Cn2cncn2)cc(C(C)(C)C#N)c1`, the outcome in assay [1], in [7] and in assay [8] was inactive. For the same compound, the Potency result in assay [2], in assay [3], in assay [4], in assay [6], in assay [9] and in assay [10] was “inactive” each time. Also, the max response in assay [5] was 0.713% and 4.85%.

As for `CC(=O)CCC=C(C)C`, the outcome in assay [1], in assay [7] and in [8] was inactive. Moreover, the Potency result in assay [2], in assay [3], in [4], in [6], in assay [9] and in [10] was “inactive” in each case. Further, the max response in assay [5] is 10.6% and -4.31%.

`Brc1ccc(Br)c(Br)c1`: the call in assay [1], in assay [7] and in assay [8] was inactive. For the same compound, the Potency entry in [3], in assay [4], in [9] and in assay [10] was “inactive” in each case. Further, the max response in assay [5] is -6.36% and -22.4%.
